Shown are actives, neighbours in structure and some others; about 2.5% of the full set was active somewhere.
MARV entry inh – qHTS for inhibitors of binding or entry into cells for Marburg Virus; Marburg virus pseudotyped entry inhibition, cell reporter; Potency, µM (doses to about 37.8 µM), for the others: at the top dose activity change, negative = inhibition, usual class: inhibitors; actives 1.8% (n = 300,000); calls by dose curve; tested in HEK293 cells
VACV mCherry inh – qHTS for Stage-Specific Inhibitors of Vaccinia Orthopoxvirus: mCherry Reporter Primary qHTS; Vaccinia virus mCherry reporter infection, fluorescence; Potency, µM (titrated, usually from 36.5 µM), for the others: at the highest dose activity change, negative = inhibition, actives largely listed as inhibitors; actives 0.63% (n = 310,000); calls by dose curve; tested in A549 cells; also: nearly all actives have a fitted effect of over 35% in size
Lassa entry inh – qHTS for Inhibitors of binding or entry into cells for Lassa Virus | Lassa virus pseudotype entry inhibition, cell reporter | Potency, µM (titrated, usually from 37.9 µM), for inactives: at the highest dose activity change, negative = inhibition, actives largely listed as inhibitors | actives 1.2% (n = 300,000); calls by dose curve; tested in HEK293 cells; also: nearly all actives have a fitted effect of over 50% in size
VACV Venus inh – qHTS for Stage-Specific Inhibitors of Vaccinia Orthopoxvirus: Venus Reporter Primary qHTS; Potency, µM (top dose mostly 36.5 µM), for the others: top-dose activity change, negative = inhibition, usual class: inhibitors; actives 0.46% (n = 330,000); Vaccinia virus Venus reporter expression, fluorescence; calls by dose curve; tested in A549 cells; also: nearly all actives have a fitted effect of over 30% in size
The depositor's hits bear a star; i = inactive; ? = inconclusive; · = not tested or not shown; [ ] = remark or other dose. % is scaled to controls: 0 for no effect and ±100 for the full control effect; potency is read from the fitted curve at half-maximal effect.

SMILES | MARV entry inh | VACV mCherry inh | Lassa entry inh | VACV Venus inh
CCOc1nc(SCCOc2ccc(C)cc2)nc(N(C)C)n1 | -3% | -13% | -6% | -13%
CC(C)(C)c1ccc(C(=O)C[n+]2cccc(Br)c2)cc1 | · | -15% | · | -16%
Cc1nn(-c2ccccc2)c(Cl)c1/C=N/Nc1ccc(Cl)c(C(=O)O)c1 | 2µM* | -7% | ? | -8%
N=c1ccn2c(n1)O[C@H]1[C@@H](CO)[C@H](O)O[C@H]12 | · | 0.45µM* | · | ?
Cc1ncc2c(c1CNC(=O)c1ccc3c(c1)OCO3)CCN(C(=O)C1Cc3ccccc3O1)C2 (stereo not given) | · | -2% | · | 13%
NC(=O)c1nsc(C(=O)N(Cc2ccc(F)cc2)C(C(=O)NCC2CCCO2)c2ccc(F)cc2)c1N (stereo not given) | 11µM* | -18% | -8% | -20%
COc1ccc(CNCC(O)(c2ccccc2)c2ccc(F)cc2)cc1 (stereo not given) | 11µM* | i | 14%[46.1 µM] | -7%
CCc1cc2c(nc1CC)CCN(CCC(C)=NOC[C@H]1O[C@H](c3ccccc3)C=C[C@H]1Oc1ccc(OC)cc1)C2 | -25%[14.2 µM] | · | · | ·
COc1cc2c(cc1OC)[C@@H]1O[C@](c3ccsc3)(C2)Oc2c1c(=O)oc1ccc(F)cc21 | 28%[14.2 µM] | · | · | ·
COc1cc(SC)ccc1C(=O)Nc1ccccc1 | ? | · | -24% | ·
COc1ccc(NC(=O)CC2C(=O)N(C)C(=S)N2CCc2ccccc2F)cc1 (stereo not given) | ? | -9% | ? | -6%
COc1ccc2nc(Sc3c([N+](=O)[O-])nc(C)n3Cc3ccccc3)[nH]c2c1 | ? | · | 16µM* | ·
C#CCOCCOCCOCCNc1nc(N2CCN(C(=O)CCCCCCCCCCNC(=O)[C@H](CCCCN)n3cc(C[C@@H](C)CC)nn3)CC2)nc(N2CCN(C(=O)CCCCCCCCCCNC(=O)[C@H](CCCN=C(N)N)n3cc(C[C@@H](C)CC)nn3)CC2)n1 | · | ? | · | 8.9µM*
CSC1=NC(=O)C2=C3CC(C)(C)OCC3SC2=N1 (stereo not given) | 14%[46.1 µM] | · | · | ·
CC(C)Oc1ccc(C(CCN)C2CCCCC2)cc1 (stereo not given) | ? | 13µM* | ? | ?
Cc1ccc(CSc2cn(CC(=O)N3CCCC3)c3ccccc23)cc1 | · | -16% | -14%[46.1 µM] | -15%
N[C@H](Cc1ccc(O)c(O)c1)C(=O)O | 16µM* | · | · | ·
COc1ccc(C2c3cc4c(cc3OC(N3CCOCC3)C2C)OCO4)c(OC)c1 (stereo not given) | ? | ? | 6.3µM* | ?
Cc1ccc(S(=O)(=O)N2CCN(c3nc(-c4cncs4)nc4ccccc34)CC2)cc1 | · | -15% | · | -12%
CCN(CC)CCN1c2ccccc2Sc2ccc3ccccc3c21 | 10µM* | -21% | 11%[46.1 µM] | -16%
Cc1cccc(CNC(=O)c2cnn(-c3ncc(C)c(-c4cccs4)n3)c2C2CC2)n1 | · | -14% | · | 5%
Cc1nc([N+](=O)[O-])c(Sc2nc3ccccc3[nH]2)n1Cc1ccccc1 | -3% | ? | ? | -28%
CCOC(=O)c1c(NC(=O)c2cccs2)sc(C)c1CC | ? | -7% | -17% | -10%
COc1cccc(/C=N/NC(=O)c2ccc([N+](=O)[O-])cc2Cl)c1O | ? | 11µM* | 15µM* | ?
CN(Cc1ccccc1)C(=O)CSc1nc2ccccc2c(=O)n1Cc1ccco1 | 6.5µM* | ? | 5.8µM* | -2%
SMILES | MARV entry inh | VACV mCherry inh | Lassa entry inh | VACV Venus inh
COC(=O)N[C@@H](c1ccc2ccccc2c1)C(C(C)=O)C(=O)OC (stereo not given in full) | -16%[14.2 µM] | · | · | ·
COc1ccc(S(=O)(=O)NCc2ccncc2)cc1NC(=O)c1ccccc1 | ? | -13% | -5% | -29%
CCOC(=O)CN1C(=O)[C@]2(OCCC=C[C@@H]2C)c2ccccc21 | 1%[14.2 µM] | · | · | ·
CCN1CCC(NC(=O)Nc2cc(Cl)ccc2OC)CC1 | 7.1µM* | i | -7%[46.1 µM] | -26%
COC(=O)C1CCN(c2nc(CN(C)C3CCOC3)nc3cc(OC)c(OC)cc23)CC1 (stereo not given) | · | 3% | · | 13%
CSc1nc(SCC(=O)NC(c2ccccc2)c2ccccc2)c2c3c(sc2n1)CN(C)CC3 | 9.2µM* | · | ? | ·
COC(=O)CC=C[C@@H](C)[C@H](NC(=O)OCC(Cl)(Cl)Cl)c1cccc(OC)c1 | -8%[14.2 µM] | · | · | ·
Nc1c(S(=O)(=O)c2cccs2)c2nc3ccccc3nc2n1CCc1ccccc1 | 1% | · | · | ·
CN1C(=O)C(=Cc2cccnc2)C(=O)N(C)C1=O | 15% | -17% | 23% | -14%
Cc1cccnc1Sc1c([N+](=O)[O-])ncn1C | 3% | · | -7% | ·
COc1ccc(C(=O)N(C)c2ccccc2C(=O)NCCc2ccccc2)cc1 | ? | -4% | 4µM* | -10%
Cc1ccc(S(=O)(=O)c2c(C)nn(C(C)(C)C)c2OC(=O)C(C)(C)C)cc1 | ? | · | ? | -22%
CCc1cccc2c(C(=O)C(NC(C)CC)c3ccccc3)c[nH]c12 (stereo not given) | 12µM* | ? | 16µM* | -4%
COc1ccccc1-n1cc([C@@H]2C[C@H]3CN(c4ccccc4)C(=O)[C@]34CCCN24)cn1 | 10µM* | -17% | ? | -16%
Oc1cccc(/C=N/NC(=S)Nc2cccnc2)c1O | ? | ? | 21µM* | ?
Cc1ccc(C(C(=O)NCc2ccccc2)N(Cc2cccs2)C(=O)c2ccc3c(c2)OCCO3)cc1 (stereo not given) | 6.5µM* | · | 6.5µM* | ·
O=C(Nc1nc(-c2cccs2)cs1)c1ccc(S(=O)(=O)N2CCCC2)cc1 | 12µM* | ? | 21µM* | ?
CC[C@H](CC[C@@H](C)[C@H]1CC[C@H]2[C@@H]3CC=C4C[C@@H](O)CC[C@]4(C)[C@H]3CC[C@]12C)C(C)C | · | i | · | 0%
CCOC(=O)c1c(CN(C)C)oc2cc(CN(C)C)c(O)c(CSc3ccccc3)c12 | 10µM* | · | -10% | -14%
O=C(Nc1ccc(S(=O)(=O)N2CCc3ccccc32)cc1)c1ccco1 | -21% | ? | 7.3µM* | -20%
CCOC(=O)c1c(C)[nH]c(C(=O)N/N=C/c2ccc(Br)cc2)c1C | 2.8µM* | -27% | ? | ?
C=CCn1c(C)c(/C=C/c2cc[n+](C)cc2)c2ccccc21 | 2.8µM* | -7% | ? | 161%
Cc1ccc(NC(=O)CCNC(=O)c2ccc([N+](=O)[O-])cc2)cc1S(=O)(=O)N(C)C | 10µM* | -8% | ? | -19%
O=C(CNC(=O)c1sc2ccccc2c1Cl)NCc1cccc(C(F)(F)F)c1 | ? | -26% | -32%[46.1 µM] | 16µM*
O=S1(=O)CC(N2CC=CC2)CN1CCc1ccccc1 (stereo not given) | · | · | 8%[46.1 µM] | ·
CCn1c(C)cc(C=C2C(=O)c3ccccc3C2=O)c1C | 13µM* | -6% | ? | 2%
Nc1ccc(Cc2ccc(C=O)cc2)cc1 | · | i | · | -15%
Cc1ccc(N(CCC#N)C(=O)CCl)cc1C | 7.1µM* | -7% | 7.9µM* | -20%
N#Cc1c(NC(=O)CSc2ncn[nH]2)sc2c1CCCCC2 | 0.46µM* | ? | -82%[14.3 µM] | ?
CN1C(=O)C[C@@H](N2CCN(c3ccc(Cl)c(Cl)c3)CC2)C1=O | -8% | · | · | ·
